# According to PubChem BioAssay (NCI):
# This is part of a sample that, as a whole, favours compounds with a hit. Of some 83,000 tested, about 20% had one in any assay.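 Plates (96-well) were seeded with cells, treated with compound at one concentration, and incubated for 48 hours before percent growth was determined.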 Calls of active or inactive are those of the source.
# Test system: A549/ATCC NSCLC
# Assay: NCI-60 one-dose screen, 48 h (100 = growth as untreated, 0 = no growth, -100 = all killed)
# Settings: 10 µM
# Procedure: Growth inhibition of the A549/ATCC human Non-Small Cell Lung tumor cell line is measured as a screen for anti-cancer activity. Cells are grown in 96 well plates and exposed to the test compound for 48 hours. Compounds are tested at a single concentration, which is 10^-5 M for most compounds. The reported endpoint is percent growth (GI% or GIPRCNT), where numbers from 0 - 100% represent growth inhibition, and numbers from -100% - 0 represent cell death. For example, a value of 40 represents 60% growth inhibition. A value of 0 means no net growth occurred over the course of the experiment. A value of -40 indicates 40% of cells at the beginning of the experiment died by the end of the experiment. A value of -100 means all cells are dead at the end of the experiment.
# NCI-60 Human Tumor Cell Lines Screen was performed using the standard one-dose NCI protocol, which is described in more detail at https://dtp.cancer.gov/discovery_development/nci-60/default.htm.
# Compounds with GIPRCNT values below 10 were considered active. Activity score was based on GIPRCNT using the following formula: […]
# Score is 0 for GIPRCNT values of 100 or above, 50 for GIPRCNT values of 0, and 100 for GIPRCNT values of -100.
row,SMILES,growth
1,CCCCCC(=O)N1c2ccccc2NC2=C(C(=O)CC(c3ccc(OC)c(OC)c3)C2)C1c1ccc(C(F)(F)F)cc1 (stereo not given),58.5% (inactive)
2,COc1ccc(/C=C2\SC(=S)N(CCCN3CCOCC3)C2=O)c(OC)c1,102% (inactive)
3,CC(Oc1ccc(Cl)cc1)c1ccccc1 (stereo not given),102% (inactive)
4,CCCCc1ccc(NC(=O)N(CCCl)N=O)cc1,102% (inactive)
5,CCCCC(CC#N)(CCC)CCC,94.4% (inactive)
6,CC[C@@]1(C(N)=O)CC2C=CC1C2 (stereo not given in full),107% (inactive)
7,O=C(Nc1ccc(OCc2nnc(-c3ccccc3)o2)c(F)c1)Nc1ccc(Cl)c(Cl)c1,55.5% (inactive)
8,Cc1ccc2nc(-c3ccc(OCC(=O)N=Nc4c(O)[nH]c5ccccc45)cc3)[nH]c2c1,79.2% (inactive)
9,c1ccc(COCC[P+](c2ccccc2)(c2ccccc2)c2ccccc2)cc1,8.47% (active)
10,O=C(NNC(=O)c1ccncc1)Nc1ccc([N+](=O)[O-])cc1,106% (inactive)
11,CCCC(C)c1ccc(OCCCCCCN2CCNCC2)cc1 (stereo not given),39.7% (inactive)
12,CCOC(=O)C(CCC1=NC(C)(C)CC(C)O1)C(=O)OCC (stereo not given),101% (inactive)
13,Cc1[nH]nc2c(=S)[nH]c(=O)[nH]c12,100% (inactive)
14,CC(=O)c1ccc(NCn2nc(-c3ccc(Cl)cc3)oc2=S)cc1,79.2% (inactive)
15,CCCCCCCCCCCCCC[n+]1ccc(C)cc1,-30.5% (active)
16,Oc1ccccc1-c1nnc(Cn2c(Cc3cccc4ccccc34)nc3ccccc32)o1,100% (inactive)
17,CCN(Cc1ccccc1)C1CCN(Cc2cc(Br)ccc2O)CC1,58.9% (inactive)
18,COc1ccc2nc(C)cc(Nc3ccc(Cl)cc3)c2c1,92.2% (inactive)
19,COc1cc(NS(C)(=O)=O)ccc1Nc1c2ccc(Cl)cc2nc2c(OC)cccc12,-7.09% (active)
20,O=C(O)c1ccc(CNc2ccc(C(=O)CCl)cc2)cc1,94.9% (inactive)

row,SMILES,growth
1,C=CCNC(=S)NN,69.6% (inactive)
2,N=C(N)c1ccc(-c2ccc(-c3ccccc3)s2)s1,-60.8% (active)
3,Nc1ccc(Sc2ccc3c4c2cccc4c(=O)n2c4ccccc4nc32)cc1,20.6% (inactive)
4,CC(=O)CS(C)(=O)=O,96.7% (inactive)
5,COCCOC(=O)NC(=O)Nc1ccc(/C(=N/O)c2ccc(Cl)cc2)cc1,15.4% (inactive)
6,CC(=O)OCC(COC(C)=O)(COC(C)=O)COC(C)=O,111% (inactive)
7,COc1cc(-c2nc3ccc(C)cc3[nH]2)ccc1OCc1nnc(-c2ccc(CC(C)C)cc2)o1,93.5% (inactive)
8,COc1ccc(-c2nnc(N3CCN(C(=O)CN4CCN(c5ccc(Cl)cc5)CC4)CC3)nc2-c2ccc(OC)cc2)cc1,58.8% (inactive)
9,CCOC(=O)Cn1nnc(-c2ccc(OCc3ccccc3F)cc2)n1,90.8% (inactive)
10,C=CCOc1ccc2c(c1)CC[C@@H]1[C@@H]2CC[C@]2(C)C(=O)/C(=N/O)C[C@@H]12,58.5% (inactive)
11,Cn1cnc([N+](=O)[O-])c1Sc1nnc(-c2ccccc2)c(-c2ccccc2)n1,114% (inactive)
12,Oc1ccc(Cn2cc3c(c2-c2ccccc2)CCc2cnoc2-3)cc1,84.1% (inactive)
13,CCOC(=O)c1sc(NC(=O)c2cc(OC)c(OC)c(OC)c2)nc1C,101% (inactive)
14,COc1ccc(C2=Cc3ccc(OC(C)=O)cc3OC2)cc1,88.3% (inactive)
15,CCCCCCCCCCN=C(c1ccc(N(C)C)cc1)c1ccc(N(C)C)cc1,30.5% (inactive)
16,COC(=O)[C@]12CC[C@@H](C)[C@H](C)[C@@H]1C1=CC[C@@H]3[C@@]4(C)C/C(=N\O)[C@H](O)[C@@]5(C)COC(=C45)C[C@@]3(C)[C@]1(C)CC2,-90.6% (active)
17,COc1cc(C2C=C(c3ccc(Cl)c(Cl)c3)N=C3SC(C)=CN32)cc(OC)c1OC (stereo not given),83.8% (inactive)
18,COc1ccc(-c2nc(-c3ccccc3)c(-c3ccccc3)[nH]2)cc1OC1CCCC1,61.8% (inactive)
19,CCCCCCCCCCCCCCCCCBr,108% (inactive)
20,Cc1ccc(C)c2c1sc1nc3n[nH]c(N)c3c(=N)n12,106% (inactive)
